12-LOX inh = Primary qHTS assay for inhibitors of human arachidonate 12S-lipoxygenase (ALOX12): Round 2; Polyunsaturated fatty acid lipoxygenase ALOX12 (Homo sapiens), P18054; purified 12hLO, xylenol orange hydroperoxide absorbance; Potency, µM (series often up to 108 µM), for inactives: at the top dose activity change, negative = inhibition, usual class: inhibitors; actives 1.1% (n = 580,000)
Target sequence (P18054 whole entry, looked up): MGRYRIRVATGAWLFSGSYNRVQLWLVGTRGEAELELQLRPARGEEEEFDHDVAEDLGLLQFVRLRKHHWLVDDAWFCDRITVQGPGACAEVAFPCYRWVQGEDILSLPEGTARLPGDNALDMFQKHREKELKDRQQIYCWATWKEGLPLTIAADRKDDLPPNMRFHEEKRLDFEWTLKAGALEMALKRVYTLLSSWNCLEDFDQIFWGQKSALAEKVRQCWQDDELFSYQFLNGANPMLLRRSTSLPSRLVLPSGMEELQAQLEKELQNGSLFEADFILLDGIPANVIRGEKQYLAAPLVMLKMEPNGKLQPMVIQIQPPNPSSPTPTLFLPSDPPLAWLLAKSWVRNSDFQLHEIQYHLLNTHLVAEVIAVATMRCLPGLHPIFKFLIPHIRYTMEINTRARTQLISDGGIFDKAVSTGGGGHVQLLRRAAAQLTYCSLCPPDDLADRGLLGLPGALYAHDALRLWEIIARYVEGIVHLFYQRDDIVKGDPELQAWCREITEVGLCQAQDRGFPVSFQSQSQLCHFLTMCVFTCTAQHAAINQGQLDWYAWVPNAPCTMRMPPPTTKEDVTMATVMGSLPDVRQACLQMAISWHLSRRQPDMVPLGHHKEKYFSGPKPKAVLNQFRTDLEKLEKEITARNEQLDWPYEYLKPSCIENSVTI
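Hydroperoxide product was detected by ferrous iron/xylenol orange as the 573 to 405 nm absorbance ratio. Arachidonic acid at 40 uM (final) was turned over for 30 min at room temperature by 150 nM human 12hLO, pH 7.0 Hepes buffer, after 15 min compound preincubation.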
DT40 TDP1 CPT = qHTS for Inhibitors of human tyrosyl-DNA phosphodiesterase 1 (TDP1): qHTS in cells in presence of CPT; chicken DT40 Tdp1-/-;hTDP1 cells + 20 nM CPT, ATP luminescence, 48 h; Potency, µM (series often up to 46.2 µM), without a hit: at the top dose activity change, negative = growth inhibition, actives largely listed as inhibitors; actives 12% (n = 420,000); AID 686979, 2013; also: nearly all actives have a fitted effect of over 55% in size
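Cell growth measured by CellTiter-Glo luminescence after a minimum 48 h, 37 C compound exposure with 20 nM CPT in Tdp1-knockout DT40 cells stably expressing hTDP1, seeded 400/well; qHTS titration format.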
DT40 TDP1 no CPT = qHTS for Inhibitors of human tyrosyl-DNA phosphodiesterase 1 (TDP1): qHTS in cells in absence of CPT; actives 15% (n = 420,000); AID 686978, 2013; Potency, µM (doses to about 46.2 µM), without a hit: at the highest dose activity change, negative = growth inhibition, most hits filed as inhibitors; DT40 Tdp1-/- hTDP1 cells, no CPT, ATP luminescence, 48 h; also: nearly all actives have a fitted effect of over 55% in size
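Stably hTDP1-transfected Tdp1-null chicken DT40 cells were treated with library compounds minus camptothecin and grown for at least 48 hr at 37 °C, after which cellular ATP was quantified by luminescence.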
RORgamma inh = qHTS for inhibitors of ROR gamma transcriptional activity; actives 5.4% (n = 310,000); Potency, µM (top dose mostly 53.6 µM), for inactives: at the highest dose activity change, negative = inhibition, actives largely listed as inhibitors; Drosophila S2 Gal4-RORgamma UAS-luciferase reporter, 20 h; Nuclear receptor ROR-gamma (Mus musculus), P51450; AID 2551, 2010; also: nearly all actives have a fitted effect of over 60% in size
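Compounds are pin-transferred onto Drosophila Schneider cells expressing a copper-inducible Gal4–ROR gamma transactivation domain fusion. After 1 hr, copper sulfate is added to 700 uM final; luciferase is read 20 hr later.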
ELG1 DNA repair = qHTS screen for small molecules that inhibit ELG1-dependent DNA repair in human embryonic kidney (HEK293T) cells expressing luciferase-tagged ELG1; HEK293T ELG1-luciferase reporter, luminescence, 16 h; DNA damage induced by 5-fluorouridine; actives 2.3% (n = 330,000); Potency, µM (top dose mostly 46.1 µM), without a hit: top-dose activity change, negative = inhibition, most hits filed as inhibitors; also: nearly all actives have a fitted effect of over 55% in size
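Cells (2,000 per well) received 5-fluorouridine plus test compound or DMSO and were incubated 16 hr at 37 °C, 5% CO2. Luciferase activity was read by luminescence 30 min after ONE-Glo addition; signal suppression marked inhibition of damage-induced ELG1 function.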
VP16 counter = VP16 counterscreen qHTS for inhibitors of ROR gamma transcriptional activity. Potency, µM (top dose mostly 53.6 µM), without a hit: at the top dose activity, negative = inhibition, hits mostly inhibitors. actives 3.5% (n = 310,000). Drosophila S2 Gal4-VP16 UAS-luciferase, luminescence, 20 h;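 also: Gal4-VP16 expression switched on by copper sulfate through the metallothionein promoter; nearly all actives have a fitted effect of over 50% in size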
An asterisk follows results filed as active; u = inconclusive; x = no result given; [ ] = remark or other dose. A selection: hits, their analogues and other compounds. The true share with any hit is near 15%. Calls follow the shape of the dose curve; as a rule, active = well fitted curve in the direction sought with a large enough effect; inconclusive = small, poorly fitted or top-dose-only effect, or another doubt; inactive = no such curve, though single readings can be large; an effect the other way counts as inactive or inconclusive. % is scaled to controls: 0 for no effect and ±100 for the full control effect; potency is read from the fitted curve at half-maximal effect.

SMILES | 12-LOX inh | DT40 TDP1 CPT | DT40 TDP1 no CPT | RORgamma inh | ELG1 DNA repair | VP16 counter
CCC(=O)NC(c1ccc([N+](=O)[O-])cc1)c1c(O)ccc2ccccc12 (centres undefined) | -15% | 20µM* | u | u | -8% | 11µM*
COC(=O)C1=C(N)Oc2cc(C)n(Cc3ccc4c(c3)OCO4)c(=O)c2C1c1ccccc1F (centres undefined) | -22% | x | x | x | x | x
Cn1c2c(c(=O)[nH]c1=O)C(c1ccc(C(=O)O)cc1)C1=C(N2)c2ccccc2C1=O (centres undefined) | 45µM* | x | x | x | x | x
CC(=O)c1c(C)oc2ccc(NS(=O)(=O)c3ccc(C(C)C)cc3)cc12 | -13% | 5.8µM* | 5.8µM* | x | x | x
CCc1ccc(C(=O)NC(C)C2CCCO2)s1 (centres undefined) | -22% | x | x | x | x | x
COc1cccc(C(=O)N2CCCCC2c2n[nH]c(C)n2)c1 (centres undefined) | 27% | x | x | x | x | x
COc1ccc(C2C3=C(CCCC3=O)Nc3nc(C(F)(F)F)nn32)cc1OC (centres undefined) | -3% | -2% | -26% | 4.5µM* | 22% | -12%
CN(C)Cc1nc2ccccc2c(=O)n1Cc1nc(-c2cc3ccccc3o2)cs1 | 19% | u | 18µM* | -39% | u | 8%
COc1ccc(-c2nn(Cc3nc(-c4ccccc4C)no3)c(=O)c3ccccc23)cc1 | 1% | x | x | x | x | x
COc1ccc(CCNC(=O)Cn2c(=O)n(Cc3ccco3)c(=O)c3ccc(Cl)cc32)cc1OC | 38% | u | 23µM* | -24% | u | u
O=C(/C=C/c1ccc(OC2CSC2)cc1)c1ccccc1 | 8% | 18µM* | 18µM* | -11% | u | -11%
COc1ccc(C(NC(=O)c2cccnc2)c2cc(Cl)c3cccnc3c2O)cc1OC (centres undefined) | -16% | 18µM* | 18µM* | 2µM* | u | 4µM*
S=C1NCN(Cc2ccco2)CN1 | u | 4% | 3% | -12% | 11% | -9%
COc1ccc(NC(=O)Cn2cc(C(=O)c3ccco3)c3ccccc32)cc1 | 7% | u | u | 1% | u | 1%
CCOCC(=O)N1C[C@@H](Oc2ccccc2)C[C@H]1C(=O)N1CCCC1 | 20% | x | x | x | x | x
CCN(C(=O)Cc1noc2ccccc12)c1cc(Cl)ccc1OC | -1% | x | x | x | x | x
CC(=N/O)/C(C)=N\NC(=O)c1ccccn1 | 1% | u | -2% | 6.3µM* | u | 5µM*
O=C(c1ccc(-n2nc(C(F)(F)F)c3c2CCCC3)cc1)N1CCOCC1 | -1% | u | u | 20% | 5.2µM* | 20%
O=S(=O)(Nc1ncccn1)c1ccc(NC(=S)N2CCN(c3cccc(C(F)(F)F)c3)CC2)cc1 | 97% | -2% | -15% | x | x | x
O=c1[nH]nc(CNc2ccc(OC(F)(F)F)cc2)c2ccccc12 | -2% | 21µM* | 18µM* | 43% | -20% | 0%
COc1cccc([C@@H]2Oc3ccc(Br)cc3C(=O)[C@H]2OC(=O)NS(=O)(=O)c2ccc(C)cc2)c1 | x | x | x | -6% | x | 7%
CCOC(=O)c1cc2cccc(OC)c2o1 | -34% | x | x | x | x | x
Nc1[nH]c(C(=O)c2ccccc2)c(-c2ccc([N+](=O)[O-])cc2)c1C(=O)NCCc1c[nH]c2ccccc12 | -4% | 23µM* | 15µM* | x | x | x
CCCCC(=O)NNC(=O)c1c(O)c2ccccc2[nH]c1=O | 5% | -22% | u | 9% | -15% | 10%
COc1ccc(CCNC(=S)c2ccccc2)cc1OC | -2% | 21µM* | u | u | u | 16µM*
